Drawing on PubChem BioAssay (NCI), this text covers growth for 40 compounds.

Compounds without any hit were thinned out: in the full panel of roughly 83,000, 20% have a hit.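 Step 1: grow cells in 96-well plates. Step 2: add test compound at a single concentration. Step 3: incubate 48 h. Step 4: record percent growth.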 A number with no mark means an inactive call. Calls of active or inactive are those of the source.

In this experiment the test system is M14 melanoma. The experiment is described as follows: NCI-60 one-dose screen, 48 h (100 = growth as untreated, 0 = no growth, -100 = all killed). As to conditions: 10 µM unless noted. How it is done:
Growth inhibition of the M14 human tumor cell line is measured as a screen for anti-cancer activity. Cells are grown in 96 well plates and exposed to the test compound for 48 hours. Compounds are tested at a single concentration, which is 10^-5 M for most compounds. The reported endpoint is percent growth (GI% or GIPRCNT), where numbers from 0 - 100% represent growth inhibition, and numbers from -100% - 0 represent cell death. For example, a value of 40 represents 60% growth inhibition. A value of 0 means no net growth occurred over the course of the experiment. A value of -40 indicates 40% of cells at the beginning of the experiment died by the end of the experiment. A value of -100 means all cells are dead at the end of the experiment.
NCI-60 Human Tumor Cell Lines Screen was performed using the standard one-dose NCI protocol, which is described in more detail at https://dtp.cancer.gov/discovery_development/nci-60/default.htm.
Compounds with GIPRCNT values below 10 were considered active. Activity score was based on GIPRCNT using the following formula: […]
Score is 0 for GIPRCNT values of 100 or above, 50 for GIPRCNT values of 0, and 100 for GIPRCNT values of -100.
For `CNCCCNc1nc2ccccc2c2c(=O)c3cc(Cl)ccc3sc12`, the growth is -57.2% (active). The figure for `CCn1cc(C(=O)N/N=C/c2cccc(F)c2)c(=O)c2cc(F)c(N3CCNC(C)C3)c(F)c21` (stereo not given) is -7.07% (active).

With `Cc1cc(=O)n(C(=S)Nc2ccc(Cl)cc2)c2cc(O)ccc12`, the growth was 108%. As for `CS(=O)(=O)Nc1cc(-c2ccc3ncnc(Nc4ccc(F)c(Cl)c4)c3c2)ccc1Cl`, the growth was 46.8%.

As to `COC(=O)c1c2c(c(C)[n+]([O-])c1C)C(=O)C(NCc1ccccc1)=CC2=O`, the growth is 9.18% (active). The figure for `C=C(C)[C@@H]1CC[C@]2(COC3CCCCO3)CC[C@]3(C)[C@H](CC[C@@H]4[C@@]5(C)C=C(C=O)C(=O)C(C)(C)[C@@H]5CC[C@]43C)[C@@H]12` (stereo not given in full) is -62.9% (active); for `Cc1cc(O)cc(-c2nn(C)cc2-c2cc(N3CCOCC3)nc(-c3cccnc3)n2)c1` it is 28.4%.

Regarding `CCCC(O)Cn1ncc(C(=O)OCC)c1NC(=O)NCc1cccc(C(F)(F)F)c1` (stereo not given), the growth is 58.5%. The figure for `O=C(Nc1ccc(Oc2cccc(Cl)c2)c(Cl)c1)c1cccnn1` is 92.8%; for `CSc1ccc2c3c(n(C[C@H](O)CO)c(=O)c2c1)-c1ccccc1C3=O` it is 52.2%; for `COc1cc(/C=C/c2cn[nH]c2-c2ccc(C)cc2)cc(OC)c1OC` it is -3.71% (active). The figure for `CC(C)C1C2=C(NCCN1C(=O)c1ccncc1)C(C)(C)N(Cc1ccccc1)C2=O` (stereo not given) is 101%. To `Clc1ccc2nn3c4ccccc4c(OCCN4CCOCC4)nc3c2c1` belongs 122%; to `CCOc1ccc(NC(=O)Nc2ccc(OCC)cc2)cc1`, 109%. In the case of `ClCCn1cnc2c(SCc3ccccc3)ncnc21`, the growth is 71.7%. With `COC(=O)c1c(C)nc(C)c2c1C(=O)C=C(NCc1ccccc1)C2=O`, the growth was 66.9%.

On to `CN(C)c1ccc(C(=S)c2ccc(N(C)C)cc2)cc1`, for which the growth was 51.1%. The figure for `CC/C(=C(\c1ccc(Cl)cc1)c1ccc(OCCN2CCCCC2)cc1)c1ccc(O)cc1` is -55.5% (active); for `CN1C(=O)N2CN3CCCN(C3)CN3C(=S)NC1C23` (stereo not given) it is 107%. For `Clc1ccc(Nc2nnc(CNc3ccccc3)c3ccccc23)cc1`, the growth is 5.8% (active). To `C#COc1cccc(Nc2ncnc3cc(NC(=O)[C@H](C)Cl)ccc23)c1` belongs 11.7% [6.25 µM]; to `COc1ccc(/C=C2\c3cc(OC)c(OC)c(OC)c3CC[C@@H]2O)cc1F`, 5.42% (active). To `OC1(c2ccccc2)c2ccccc2N(c2ccccc2)c2ccc(Cl)cc21` (stereo not given) belongs -79.5% (active).

On to `COc1ccc(-c2nc(SCC(=O)Nc3nc4ccc(C)cc4s3)[nH]c(=O)c2C#N)cc1OC`, for which the growth was 91.3%. To `Cn1cc(-c2csc(-c3cn(CCCN4CCOCC4)c4ccc(F)cc34)n2)c2cccnc21` belongs 46.2%. The figure for `O=c1cc(CP(=O)(O)O)c2cc(O)c(-c3ccccc3)cc2o1` is 97.6%; for `COc1cc(C=Nc2oc(-c3ccccc3)c(-c3ccccc3)c2C#N)cc(CN2CCCC2)c1O` it is 100%. To `COc1ccc(C=Nc2c(C(=O)Nc3cccc(Cl)c3C)sc3nc(C)c(C(=O)/C=C/c4ccc(OC)cc4)cc23)cc1` belongs -3.16% (active); to `COc1cc2ncnc(Nc3ccc(S(=O)(=O)Nc4nccs4)cc3)c2cc1OCCCN1CCCC1`, 109%. As to `N#Cc1c(-c2ccccc2)cc(-c2ccccc2)n(CCCCC(=O)NO)c1=O`, the growth is 19.1%. The figure for `Cn1c2ccccc2c2c3c(c4c5cc(Br)ccc5n(C)c4c21)C(=O)N(O)C3=O` is -5.5% (active); for `Nc1nc2ccccc2c2c(=O)c3cc(Cl)ccc3sc12` it is 105%; for `N=C(N)c1ccc(OCCSCCOc2ccc(C(=N)N)cc2)cc1` it is 75.3%. On to `C=C(C)[C@@H]1CC[C@]2(C(=O)N3CCNCC3)CC[C@]3(C)[C@H](CC[C@@H]4[C@@](C)(CCC(=O)N5CCNCC5)[C@H](C(=C)C)CC[C@]43C)[C@@H]12`, for which the growth is 85.8%. To `COc1ccc(OC)c(Nc2nnc(-c3cc(OC)c(OC)c(OC)c3)o2)c1` belongs 101%; to `O=C(Nc1nc(Cl)nc(Nc2ccc(N3CCOCC3=O)cc2)n1)c1ccc(Cl)s1`, 90.4%; to `O=C(c1c[nH]c2ccccc12)c1n[nH]c(=S)n1-c1ccc([N+](=O)[O-])cc1`, 95.9%. As for `CC1(/C=C/c2ccc(-c3ccccc3)cc2)CCn2cnc3ncnc(c32)N1O` (stereo not given), the growth was -2.25% (active). The figure for `COc1cc(/C=N/NC(=O)c2ccc(-n3cc(-c4ccccc4)nn3)cc2)cc(OC)c1OC` is 26.6%; for `CCOC(=O)C/C(=N\Nc1cc(=O)[nH]c2ccc(OC)cc12)C(=O)OCC` it is 102%.
